Measured values taken from PubChem BioAssay (EPA / NIEHS).
Activity calls are given as the source filed them. The calls were made as follows: active = hit-call score of the fitted dose curve at least 0.9, where 1 is the maximum; inactive = score below 0.9.

Assays:
Details in all cases: mRNA level, 48 h; actives raise or lower the signal
[1] = read-out: 3-Hydroxy-3-Methylglutaryl-CoA Synthase 2 (HMGCS2), HMGCS2 (gene 3158); test: LTEA_HepaRG_HMGCS2: Life Technologies and Expression Analysis (LTEA) Assay for 3-Hydroxy-3-Methylglutaryl-CoA Synthase 2 (HMGCS2) using HepaRG (AID 2283504)
How it was run: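 Differentiated human HepaRG cells were exposed in duplicate for 48 h in serum-free induction medium to eight concentrations (top 100 uM, half-log steps, 0.5% DMSO). HMGCS2 mRNA was quantified by TaqMan qRT-PCR, normalised to ACTB, GAPDH and POLR2A, then fitted bidirectionally against DMSO.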

HGF (gene 3082) = test: LTEA_HepaRG_HGF: Life Technologies and Expression Analysis (LTEA) Assay for Hepatocyte Growth Facto (HGF) using HepaRG (AID 2283505)
How it was run: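 Differentiated human HepaRG cells in serum-free induction medium were exposed in duplicate for 48 h to eight concentrations (top 100 uM, half-log steps, 0.5% DMSO). HGF mRNA was quantified by qRT-PCR, normalized to ACTB, GAPDH and POLR2A.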

[2] = read-out: Insulin Like Growth Factor 1 (IGF1), IGF1 (gene 3479); test: LTEA_HepaRG_IGF1: Life Technologies and Expression Analysis (LTEA) Assay for Insulin Like Growth Factor 1 (IGF1) using HepaRG (AID 2283506)
How it was run: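 Differentiated human HepaRG cells were dosed for 48 h in serum-free induction medium with 0.5% DMSO, eight half-log concentrations up to 100 uM, in duplicate. IGF1 mRNA was quantified by qRT-PCR normalized to ACTB, GAPDH, POLR2A; bidirectional fitting versus DMSO.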

[3] = read-out: Insulin-like growth factor-binding protein 1 (IGFBP1), IGFBP1 (gene 3484); test: LTEA_HepaRG_IGFBP1: Life Technologies and Expression Analysis (LTEA) Assay for Insulin-like growth factor-binding protein 1 (IGFBP1) using HepaRG (AID 2283508)
How it was run: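 Differentiated human HepaRG cells in serum-free induction medium were exposed in duplicate for 48 h to eight concentrations, top 100 uM with half-log dilutions, in 0.5% DMSO. Transcript levels came from qRT-PCR normalised to ACTB, GAPDH and POLR2A, fitted bidirectionally against DMSO.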

[4] = read-out: Interleukin 6 (IL6), IL6 (gene 3569); test: LTEA_HepaRG_IL6: Life Technologies and Expression Analysis (LTEA) Assay for Interleukin 6 (IL6) using HepaRG (AID 2283509)
How it was run: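 HepaRG cells exposed in duplicate for 48 h to eight half-log concentrations, top 100 uM, in 0.5% DMSO serum-free induction medium. mRNA measured by qRT-PCR, normalized to ACTB, GAPDH and POLR2A. Bidirectional fit versus DMSO.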

[5] = read-out: Potassium channel subfamily K member 1 (KCNK1), KCNK1 (gene 3775); test: LTEA_HepaRG_KCNK1: Life Technologies and Expression Analysis (LTEA) Assay for Potassium channel subfamily K member 1 (KCNK1) using HepaRG (AID 2283511)
How it was run: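 Differentiated HepaRG cells, 48 h exposure in serum-free induction medium with 0.5% DMSO; 8 concentrations, half-log from 100 uM, duplicate. KCNK1 mRNA by qRT-PCR, normalized to ACTB, GAPDH, POLR2A; bidirectional fit vs DMSO.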

[6] = read-out: Keratin 19 (KRT19), KRT19 (gene 3880); test: LTEA_HepaRG_KRT19: Life Technologies and Expression Analysis (LTEA) Assay for Keratin 19 (KRT19) using HepaRG (AID 2283512)
How it was run: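 Differentiated human HepaRG cells, plated 48 h, were exposed in duplicate for 48 h in serum-free induction medium to eight half-log concentrations up to 100 uM in 0.5% DMSO. KRT19 mRNA was quantified by qRT-PCR, normalized to ACTB, GAPDH and POLR2A, and fitted bidirectionally versus DMSO.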

[7] = read-out: JUN Transcription Factor, JUN (gene 3725); test: LTEA_HepaRG_JUN: Life Technologies and Expression Analysis (LTEA) Assay for JUN Transcription Factor using HepaRG (AID 2283513)
How it was run: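 Differentiated HepaRG cells were exposed to chemicals for 48 h in serum-free induction medium, 8 concentrations from 100 uM in half-log steps, 0.5% DMSO vehicle, in duplicate. JUN mRNA was quantified by TaqMan qRT-PCR, normalized to ACTB, GAPDH, POLR2A.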

[8] = read-out: Lipase C (LIPC), LIPC (gene 3990); test: LTEA_HepaRG_LIPC: Life Technologies and Expression Analysis (LTEA) Assay for Lipase C (LIPC) using HepaRG (AID 2283514)
How it was run: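 HepaRG cells, 48 h after plating, treated in duplicate for 48 h in serum-free induction medium over 8 half-log concentrations from 100 uM, 0.5% DMSO. LIPC mRNA by TaqMan qRT-PCR normalized to ACTB/GAPDH/POLR2A; bidirectional fit versus DMSO.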

[9] = read-out: Lipoprotein lipase (LPL), LPL (gene 4023); test: LTEA_HepaRG_LPL: Life Technologies and Expression Analysis (LTEA) Assay for Lipoprotein lipase (LPL) using HepaRG (AID 2283515)
How it was run: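 Differentiated HepaRG cells, plated 48 h, then exposed 48 h in serum-free induction medium to 8 concentrations (top 100 uM, half-log steps) in 0.5% DMSO, duplicate. LPL mRNA measured by qRT-PCR, normalized to ACTB, GAPDH and POLR2A.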

[10] = read-out: matrix metalloproteinase-10 (MMP10), MMP10 (gene 4319); test: LTEA_HepaRG_MMP10: Life Technologies and Expression Analysis (LTEA) Assay for matrix metalloproteinase-10 (MMP10) using HepaRG (AID 2283517)
How it was run: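 Differentiated HepaRG cells in serum-free induction medium exposed 48 h in duplicate to 8-point half-log series up to 100 uM in 0.5% DMSO. mRNA quantified by qRT-PCR, normalised to ACTB, GAPDH, POLR2A; bidirectional fit versus DMSO.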

MYC, MYC (gene 4609) = test: LTEA_HepaRG_MYC: Life Technologies and Expression Analysis (LTEA) Assay for MYC using HepaRG (AID 2283518)
How it was run: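 Differentiated human HepaRG cells, plated 48 h then switched to serum-free induction medium, were exposed in duplicate for 48 h to 8-point half-log series up to 100 uM in 0.5% DMSO. MYC mRNA measured by qRT-PCR, normalized to ACTB/GAPDH/POLR2A.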

[11] = read-out: matrix metalloproteinase-3 (MMP3), MMP3 (gene 4314); test: LTEA_HepaRG_MMP3: Life Technologies and Expression Analysis (LTEA) Assay for matrix metalloproteinase-3 (MMP3) using HepaRG (AID 2283519)
How it was run: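 HepaRG cells (~100,000/well) in serum-free induction medium were dosed in duplicate for 48 h with an 8-point half-log series from 100 uM, 0.5% DMSO. MMP3 mRNA was quantified by Fluidigm TaqMan qRT-PCR, normalized to three housekeeping genes.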

[12] = read-out: Nuclear factor NF-kappa-B p105 subunit (Homo sapiens) (UniProt P19838); test: LTEA_HepaRG_NFKB1: Life Technologies and Expression Analysis (LTEA) Assay for Nuclear Factor Kappa B Subunit 1 (NFKB1) using HepaRG (AID 2283521);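 also: TaqMan qRT-PCR transcript normalised to ACTB GAPDH and POLR2A housekeeping genes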
How it was run: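 Differentiated human HepaRG cells in serum-free induction medium with 0.5% DMSO were exposed for 48 h to eight half-log concentrations, top 100 uM, in duplicate. NFKB1 mRNA measured by Fluidigm TaqMan qRT-PCR, normalised to ACTB, GAPDH and POLR2A; bidirectional fit versus DMSO.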

[13] = read-out: Protein phosphatase 2A (PPP2R4), PTPA (gene 5524); test: LTEA_HepaRG_PPP2R4: Life Technologies and Expression Analysis (LTEA) Assay for Protein phosphatase 2A (PPP2R4) using HepaRG (AID 2283522)
How it was run: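 Differentiated HepaRG cells in serum-free induction medium were exposed in duplicate for 48 h to eight concentrations, top 100 uM with half-log dilutions, in 0.5% DMSO. PPP2R4 mRNA was quantified by TaqMan qRT-PCR, normalized to ACTB, GAPDH and POLR2A.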

[14] = read-out: Phosphatase and tensin (PTEN), PTEN (gene 5728); test: LTEA_HepaRG_PTEN: Life Technologies and Expression Analysis (LTEA) Assay for Phosphatase and tensin (PTEN) using HepaRG (AID 2283523)
How it was run: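 HepaRG cells, 48 h after plating, exposed in duplicate for 48 h in serum-free induction medium to 8 half-log concentrations up to 100 uM (0.5% DMSO). PTEN mRNA by qRT-PCR, normalized to ACTB, GAPDH, POLR2A; bidirectional fit versus DMSO.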

[15] = read-out: Intercellular Adhesion Molecule 1 (ICAM1), ICAM1 (gene 3383); test: LTEA_HepaRG_ICAM1: Life Technologies and Expression Analysis (LTEA) Assay for Intercellular Adhesion Molecule 1 (ICAM1) using HepaRG (AID 2283507)
How it was run: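 Differentiated HepaRG cells in serum-free induction medium were exposed in duplicate for 48 h to eight half-log concentrations up to 100 uM in 0.5% DMSO. Transcript levels were measured by qRT-PCR normalized to ACTB, GAPDH and POLR2A; bidirectional fits relative to DMSO.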

[16] = read-out: Interleukin 6 Receptor (IL6R), IL6R (gene 3570); test: LTEA_HepaRG_IL6R: Life Technologies and Expression Analysis (LTEA) Assay for Interleukin 6 Receptor (IL6R) using HepaRG (AID 2283510)
How it was run: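 Differentiated human HepaRG cells, plated 48 h then switched to serum-free induction medium, were dosed in duplicate for 48 h at eight half-log concentrations up to 100 uM in 0.5% DMSO. IL6R mRNA quantified by qRT-PCR, normalized to ACTB/GAPDH/POLR2A; bidirectional fit versus DMSO.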

[17] = read-out: MicroRNA 122 (MIR122), gene 406906; test: LTEA_HepaRG_MIR122: Life Technologies and Expression Analysis (LTEA) Assay for MicroRNA 122 (MIR122) using HepaRG (AID 2283516); also: the transcript read is the microRNA miR-122
How it was run: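 Differentiated human HepaRG cells were exposed 48 h in serum-free induction medium to eight half-log concentrations (top 100 uM, 0.5% DMSO). Transcript level was measured by TaqMan qRT-PCR, normalized to ACTB, GAPDH and POLR2A, and fitted bidirectionally versus DMSO.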

[18] = read-out: Paternally Expressed 10 (PEG10), PEG10 (gene 23089); test: LTEA_HepaRG_PEG10: Life Technologies and Expression Analysis (LTEA) Assay for Paternally Expressed 10 (PEG10) using HepaRG (AID 2283520)
How it was run: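 Differentiated HepaRG cells, plated 48 h then switched to serum-free induction medium, were exposed in duplicate for 48 h to eight half-log concentrations topping at 100 uM in 0.5% DMSO. PEG10 mRNA was quantified by TaqMan qRT-PCR, normalised to ACTB, GAPDH and POLR2A.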

Measured: AC50

Sequence of Nuclear factor NF-kappa-B p105 subunit (Homo sapiens) (P19838 whole entry, looked up): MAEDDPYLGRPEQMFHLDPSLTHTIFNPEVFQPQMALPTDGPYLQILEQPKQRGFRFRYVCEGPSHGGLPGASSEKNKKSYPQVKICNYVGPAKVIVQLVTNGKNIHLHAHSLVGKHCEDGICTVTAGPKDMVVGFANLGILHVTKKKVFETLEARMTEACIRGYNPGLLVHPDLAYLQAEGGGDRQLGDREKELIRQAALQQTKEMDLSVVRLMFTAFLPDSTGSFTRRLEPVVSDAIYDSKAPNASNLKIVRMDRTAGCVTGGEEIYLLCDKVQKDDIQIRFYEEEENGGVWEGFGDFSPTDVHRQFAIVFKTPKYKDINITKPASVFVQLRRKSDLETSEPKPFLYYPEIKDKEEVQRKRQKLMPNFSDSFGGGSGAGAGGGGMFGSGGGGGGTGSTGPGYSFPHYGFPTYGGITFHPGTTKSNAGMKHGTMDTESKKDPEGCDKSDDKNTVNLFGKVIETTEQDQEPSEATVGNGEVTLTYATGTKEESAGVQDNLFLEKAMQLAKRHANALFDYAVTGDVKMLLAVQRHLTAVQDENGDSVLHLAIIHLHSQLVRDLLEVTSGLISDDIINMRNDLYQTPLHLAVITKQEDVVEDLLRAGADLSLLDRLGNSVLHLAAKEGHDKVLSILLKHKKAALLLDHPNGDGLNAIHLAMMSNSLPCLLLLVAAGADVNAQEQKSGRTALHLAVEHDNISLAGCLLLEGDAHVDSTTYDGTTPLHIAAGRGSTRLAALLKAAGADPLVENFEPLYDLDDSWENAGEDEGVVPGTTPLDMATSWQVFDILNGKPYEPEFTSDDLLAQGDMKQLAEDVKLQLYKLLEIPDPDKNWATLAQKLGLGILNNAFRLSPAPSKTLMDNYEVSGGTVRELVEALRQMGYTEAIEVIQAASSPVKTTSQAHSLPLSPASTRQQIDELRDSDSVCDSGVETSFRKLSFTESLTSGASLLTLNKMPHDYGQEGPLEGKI

Cc1c(-c2cccnc2)c2ccccc2n1CCCCC(=O)O
inactive: [1] | HGF (gene 3082) | [2] | [3] | [4] | [5] | [6] | [7] | [8] | [9] | [10] | MYC, MYC (gene 4609) | [11] | [12] | [13] | [14]

CCn1nc(Cc2ccccc2)cc1C1CCN(C[C@H]2C[C@H](N(C)[C@@H](C(=O)O)C(C)C)C[C@@H]2c2cccc(F)c2)CC1
inactive: [4] | [16] | [5] | [7] | [8] | [17] | [10] | MYC, MYC (gene 4609) | [18] | [12] | [13] | [14]
active: [1] 50 µM | [2] 37.7 µM | [15] 50 µM | [3] 73.6 µM | [6] 34.9 µM | [9] 50 µM

Clc1nc(Cl)c(Cl)c(Cl)c1Cl
inactive: [1] | HGF (gene 3082) | [2] | [3] | [4] | [16] | [5] | [6] | [7] | [8] | [9] | [17] | [10] | MYC, MYC (gene 4609) | [18] | [12] | [13] | [14]
